Laboratory results from the supplement of paper PMC12669032.
Values joined by “and” are separate entries in the source; they are usually repeats but may differ in a detail not shown here. Identical values can stand only once.

What was measured:
Test in all cases: growth AUC relative to DMSO control (median of replicates) (fraction); higher = more growth (less inhibition), active = hit call of the paper
Details in all cases: 20 µM; 24 h;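 active = AUC reduced over 20% with Padj below 0.05 in at least 2 of 3 replicates; inactive = otherwise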
Akkermansia muciniphila = test system: Akkermansia muciniphila
How it was run: (§1)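 Gut bacteria were grown singly in mGAM at 37 °C without oxygen, from OD600 0.05, alongside 20 µM compound in 1% DMSO, and OD600 was read each hour for 24 h. Area under the growth curve was normalised to the median of solvent-only wells per plate, or to row and column medians on the industrial chemical plate. The minimum OD was set to 0 beforehand, and the reported value is the median of three biological replicates grown on separate days.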

Bacteroides caccae = test system: Bacteroides caccae
How it was run: as §1

Bacteroides clarus = test system: Bacteroides clarus
How it was run: as §1

Bacteroides dorei = test system: Bacteroides dorei
How it was run: as §1

Bacteroides stercoris = test system: Bacteroides stercoris
How it was run: as §1

[1] = test system: Bacteroides thetaiotaomicron
How it was run: as §1

Bacteroides uniformis = test system: Bacteroides uniformis
How it was run: as §1

[2] = test system: Bifidobacterium longum subsp. longum
How it was run: as §1

Clostridium difficile = test system: Clostridium difficile
How it was run: as §1

Collinsella aerofaciens = test system: Collinsella aerofaciens
How it was run: as §1

Measured: growth AUC

O=C1C2CC=CCC2C(=O)N1SC(Cl)(Cl)Cl (stereo unspecified)
inactive: Akkermansia muciniphila 0.981 | Bacteroides caccae 1.03 | Bacteroides clarus 1.01 | Bacteroides dorei 1.03 | Bacteroides stercoris 1.08 | [1] 1.01 | Bacteroides uniformis 1.02 | [2] 0.981 | Clostridium difficile 1.04 | Collinsella aerofaciens 1.02

CC(C)(C)[C@@H](O)[C@H](Oc1ccc(Cl)cc1)n1cncn1
inactive: Akkermansia muciniphila 1.06 | Bacteroides caccae 0.904 | Bacteroides clarus 1.02 | Bacteroides dorei 0.953 | Bacteroides stercoris 1.25 | [1] 0.948 | Bacteroides uniformis 0.975 | [2] 0.998 | Clostridium difficile 1 | Collinsella aerofaciens 0.988

CC1=C(C(=O)Nc2ccccc2)S(=O)(=O)CCO1
inactive: Akkermansia muciniphila 0.915 | Bacteroides caccae 0.983 | Bacteroides clarus 0.976 | Bacteroides dorei 0.977 | Bacteroides stercoris 1.02 | [1] 0.994 | Bacteroides uniformis 0.981 | [2] 0.944 | Clostridium difficile 0.973 | Collinsella aerofaciens 1.02

CCCOP(=S)(OCCC)SCC(=O)N1CCCCC1C (stereo unspecified)
inactive: Akkermansia muciniphila 0.978 | Bacteroides caccae 0.956 | Bacteroides clarus 0.953 | Bacteroides dorei 0.968 | Bacteroides stercoris 0.892 | [1] 0.873 | Bacteroides uniformis 0.9 | [2] 1.06 | Clostridium difficile 1.02 | Collinsella aerofaciens 1.06

CCCCCCCCSC(=O)Oc1cc(Cl)nnc1-c1ccccc1
inactive: Akkermansia muciniphila 1.01 | Bacteroides caccae 0.983 | Bacteroides clarus 0.983 | Bacteroides dorei 0.99 | Bacteroides stercoris 0.981 | [1] 1.02 | Bacteroides uniformis 0.91 | [2] 0.966 | Clostridium difficile 0.981 | Collinsella aerofaciens 0.973

CCCCCCCC(=O)Oc1c(I)cc(C#N)cc1I
inactive: Akkermansia muciniphila 1.1 | Bacteroides caccae 0.886 | Bacteroides clarus 0.864 | Bacteroides dorei 0.962 | Bacteroides stercoris 1.1 | [1] 0.951 | Bacteroides uniformis 0.88 | [2] 1.03 | Clostridium difficile 0.998 | Collinsella aerofaciens 0.989

NC(=O)/N=C1/SCCN1Cc1ccc(Cl)nc1
inactive: Akkermansia muciniphila 0.782 | Bacteroides caccae 1.01 | Bacteroides clarus 0.999 | Bacteroides dorei 0.979 | Bacteroides stercoris 1.04 | [1] 0.978 | Bacteroides uniformis 1.01 | [2] 1.03 | Clostridium difficile 1 | Collinsella aerofaciens 1.01

CNC(=O)/C=C(\C)OP(=O)(OC)OC
inactive: Akkermansia muciniphila 1.05 | Bacteroides caccae 1.03 | Bacteroides clarus 0.991 | Bacteroides dorei 1.02 | Bacteroides stercoris 1.09 | [1] 1.01 | Bacteroides uniformis 1.01 | [2] 0.947 | Clostridium difficile 1.04 | Collinsella aerofaciens 1.04

COP(=S)(NC(C)C)Oc1ccccc1C(=O)OC(C)C (stereo unspecified)
inactive: Akkermansia muciniphila 1.07 | Bacteroides caccae 0.991 | Bacteroides clarus 0.93 | Bacteroides dorei 0.942 | Bacteroides stercoris 1.04 | [1] 0.907 | Bacteroides uniformis 0.872 | [2] 1.02 | Clostridium difficile 1.01 | Collinsella aerofaciens 1.01

CCOP(=S)(NC(C)CC)Oc1cc(C)ccc1[N+](=O)[O-] (stereo unspecified)
inactive: Akkermansia muciniphila 0.974 | Bacteroides caccae 0.947 | Bacteroides clarus 0.946 | Bacteroides dorei 1.01 | Bacteroides stercoris 0.865 | [1] 0.955 | Bacteroides uniformis 0.917 | [2] 0.965 | Clostridium difficile 1.03 | Collinsella aerofaciens 0.985

CCCN(CCC)c1c([N+](=O)[O-])cc(C(F)(F)F)cc1[N+](=O)[O-]
inactive: Akkermansia muciniphila 1.02 | Bacteroides caccae 1.02 | Bacteroides clarus 1.04 | Bacteroides dorei 1.03 | Bacteroides stercoris 1.05 | [1] 0.976 | Bacteroides uniformis 1.01 | [2] 1.1 | Clostridium difficile 1 | Collinsella aerofaciens 1.01

CC(C)(COCc1cccc(Oc2ccccc2)c1)c1ccc(OC(F)(F)Br)cc1
inactive: Akkermansia muciniphila 0.955 | Bacteroides caccae 0.982 | Bacteroides clarus 0.973 | Bacteroides dorei 1.01 | Bacteroides stercoris 1.04 | [1] 0.976 | Bacteroides uniformis 1.02 | [2] 0.966 | Clostridium difficile 1.01 | Collinsella aerofaciens 0.953

Cc1nnc(-c2ccccc2)c(=O)n1N
inactive: Akkermansia muciniphila 0.94 | Bacteroides caccae 1.05 | Bacteroides clarus 1 | Bacteroides dorei 1 | Bacteroides stercoris 0.945 | [1] 1.02 | Bacteroides uniformis 0.986 | [2] 1.04 | Clostridium difficile 1 | Collinsella aerofaciens 0.983

CCN(CC)C(=O)C(C)Oc1cccc2ccccc12 (stereo unspecified)
inactive: Akkermansia muciniphila 0.935 | Bacteroides caccae 0.996 | Bacteroides clarus 0.976 | Bacteroides dorei 0.981 | Bacteroides stercoris 1.05 | [1] 0.984 | Bacteroides uniformis 0.958 | [2] 0.989 | Clostridium difficile 0.965 | Collinsella aerofaciens 0.999

CC(C)(C)C(O)(CCc1ccc(Cl)cc1)Cn1cncn1 (stereo unspecified)
inactive: Akkermansia muciniphila 0.856 | Bacteroides caccae 0.965 | Bacteroides clarus 1.01 | Bacteroides dorei 1.03 | Bacteroides stercoris 1.1 | [1] 0.98 | Bacteroides uniformis 0.959 | [2] 0.956 | Clostridium difficile 1.06 | Collinsella aerofaciens 1.06

O=C(O)CCCOc1ccc(Cl)cc1Cl
inactive: Akkermansia muciniphila 0.929 | Bacteroides caccae 1.04 | Bacteroides clarus 0.978 | Bacteroides dorei 1.02 | Bacteroides stercoris 0.922 | [1] 1.02 | Bacteroides uniformis 1.07 | [2] 1.06 | Clostridium difficile 1.01 | Collinsella aerofaciens 0.984

Nc1c(Cl)c(Cl)c(Cl)c(Cl)c1Cl
inactive: Akkermansia muciniphila 0.856 | Bacteroides caccae 0.897 | Bacteroides clarus 0.935 | Bacteroides dorei 0.956 | Bacteroides stercoris 0.945 | [1] 0.968 | Bacteroides uniformis 0.981 | [2] 0.949 | Clostridium difficile 0.988 | Collinsella aerofaciens 1

ClC1C(Cl)C(Cl)C(Cl)C(Cl)C1Cl (stereo unspecified)
inactive: Collinsella aerofaciens 1.02 and 1.01 and 1.03

CCC(C)[C@H]1O[C@]2(C=C[C@@H]1C)C[C@@H]1C[C@@H](C/C=C(\C)[C@@H](O[C@H]3C[C@H](OC)[C@@H](O[C@H]4C[C@H](OC)[C@@H](O)[C@H](C)O4)[C@H](C)O3)[C@@H](C)/C=C/C=C3\CO[C@@H]4[C@H](O)C(C)=C[C@@H](C(=O)O1)[C@]34O)O2.CO[C@H]1C[C@H](O[C@H]2[C@H](C)O[C@@H](O[C@@H]3/C(C)=C/C[C@@H]4C[C@@H](C[C@]5(C=C[C@H](C)[C@@H](C(C)C)O5)O4)OC(=O)[C@@H]4C=C(C)[C@@H](O)[C@H]5OC/C(=C\C=C\[C@@H]3C)[C@]54O)C[C@@H]2OC)O[C@@H](C)[C@@H]1O (stereo partly specified)
inactive: Akkermansia muciniphila 1.22 | Bacteroides caccae 0.965 | Bacteroides clarus 1.07 | Bacteroides dorei 0.965 | Bacteroides stercoris 0.915 | [1] 1.01 | Bacteroides uniformis 1.01 | [2] 0.919 | Clostridium difficile 0.952 | Collinsella aerofaciens 0.996

CCNc1nc(NC(C)C)nc(OC)n1
inactive: Akkermansia muciniphila 1.15 | Bacteroides caccae 0.971 | Bacteroides clarus 1.02 | Bacteroides dorei 0.941 | Bacteroides stercoris 1.03 | [1] 1 | Bacteroides uniformis 0.969 | [2] 1.01 | Clostridium difficile 0.981 | Collinsella aerofaciens 0.962

CC(COc1ccc(Oc2ccccc2)cc1)Oc1ccccn1 (stereo unspecified)
inactive: Akkermansia muciniphila 0.989 | Bacteroides caccae 0.949 | Bacteroides clarus 0.98 | Bacteroides dorei 1.01 | Bacteroides stercoris 0.78 | [1] 0.993 | Bacteroides uniformis 0.994 | [2] 1.04 | Clostridium difficile 0.99 | Collinsella aerofaciens 0.994
